This is part of a sample that, as a whole, favours compounds with a hit. Of some 83,000 tested, about 20% had one in any assay.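 Cell lines were cultured in 96-well plates, exposed to a single compound concentration, and assessed for percent growth 48 hours later.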 Unmarked numbers belong to inactive results. Calls of active or inactive are those of the source. How the source made its calls: active means growth percent below 10; inactive means the rest.
Key:
Test in all cases: NCI-60 one-dose screen, 48 h (100 = growth as untreated, 0 = no growth, -100 = all killed)
Conditions in all cases: 10 µM
NCI-H23 lung = tested on: NCI-H23 lung
NCI-H226 lung = tested on: NCI-H226 lung
NCI-H322M lung = tested on: NCI-H322M lung
HOP-62 NSCLC = tested on: HOP-62 NSCLC
NCI-H460 lung = tested on: NCI-H460 lung
HOP-92 NSCLC = tested on: HOP-92 NSCLC
NCI-H522 lung = tested on: NCI-H522 lung
A549/ATCC NSCLC = tested on: A549/ATCC NSCLC
786-0 renal = tested on: 786-0 renal
COLO 205 colon = tested on: COLO 205 colon

SMILES | growth (NCI-H23 lung) | growth (NCI-H226 lung) | growth (NCI-H322M lung) | growth (HOP-62 NSCLC) | growth (NCI-H460 lung) | growth (HOP-92 NSCLC) | growth (NCI-H522 lung) | growth (A549/ATCC NSCLC) | growth (786-0 renal) | growth (COLO 205 colon)
CC(C)/C=N/NC(N)=S | 96.6% | 95.7% | 101% | 75.6% | 97.4% | 73.1% | 94% | 71.8% | 100% | 103%
Cn1c([N+](=O)[O-])cnc1C=C1C(=O)c2ccccc2C1=O | 53.7% | 81.7% | 72.7% | 74.7% | 68.9% | 20.4% | 3.27% (active) | 65.6% | 41.1% | 42.3%
Cc1cc(C)c(/C=C2\C(=O)Nc3ccc(NC(=O)CCCCCCC(=O)NO)cc32)[nH]1 | 52.4% | 65.6% | 31.3% | 34% | 77.4% | -30.4% (active) | -10.6% (active) | 82% | 72% | 3.61% (active)
COc1cc(C2CC(=O)Nc3c2c(C)nn3-c2nc3ccccc3[nH]2)cc(OC)c1O (stereo not given) | 36.8% | 66% | 80.4% | 88.6% | 36.2% | 32% | 64.8% | 40.1% | 53.1% | 106%
O=C1/C(=C/c2ccc([N+](=O)[O-])s2)Oc2ccc(Cl)cc21 | -35.5% (active) | -56.8% (active) | -43% (active) | -6.59% (active) | -48.8% (active) | -71% (active) | -70.3% (active) | -26.5% (active) | -17.3% (active) | -69.6% (active)
COc1ccc(-c2cn[nH]c2-c2cc(OC)c(OC)c(OC)c2)cc1 | 27.8% | 56.7% | 26.4% | 45.2% | 3.25% (active) | -5.63% (active) | -17.9% (active) | 21.2% | -4.65% (active) | -68% (active)
COc1ccc(N2CCN(c3nc(-c4ccccc4)c(C#N)c(=O)[nH]3)CC2)cc1 | 98.7% | 107% | 94.6% | 91.8% | 103% | 92.4% | 92.7% | 104% | 103% | 102%
O=C(c1ccccc1)C(Nc1ccccc1)c1ccccc1 (stereo not given) | 84.5% | 82.7% | 85.4% | 83.5% | 98.1% | 78.6% | 67.7% | 87.4% | 97.3% | 98.7%
COc1cc(C2=Nc3c/c(=C\c4c(O)[nH]c5ccc(Cl)cc45)ccc3=N2)cc(OC)c1OC | 2.68% (active) | 55.4% | 57.2% | -82% (active) | 8.64% (active) | -61.5% (active) | 24.9% | 56.5% | -6.36% (active) | -41.1% (active)
CC(C)/C(=N/O)c1ccccc1 | 103% | 104% | 133% | 116% | 120% | 91.3% | 90.8% | 111% | 88.2% | 115%
Cc1nc2ccc(-n3c(-c4ccc(Cl)cc4)nc4ccccc4c3=O)cc2n1Cc1ccccc1 | 87.8% | 87.8% | 96.5% | 81.9% | 102% | 80.3% | 74.2% | 79.6% | 105% | 93.8%
C[N+]1(CC2CO2)CCCCCC1 (stereo not given) | 110% | 99.4% | 107% | 103% | 106% | 113% | 107% | 107% | 105% | 120%
COc1ccc(-c2cc(=O)n(-c3nc4ccccc4[nH]3)[nH]2)cc1OC | 80.4% | 85.1% | 66.6% | 71.6% | 41.4% | 17.4% | 49.2% | 59% | 83% | 113%
CCOc1nc(-c2ccccc2)cc2c(O)c(C(=O)NC(C)C)[nH]c(=O)c12 | 97% | 105% | 120% | 99.7% | 105% | 58.2% | 88.3% | 104% | 112% | 118%
CC(C)C(C)C(N)C(=O)O (stereo not given) | 97.8% | 102% | 99% | 89.9% | 109% | 86.8% | 91.2% | 104% | 92.8% | 108%
CCOC(=O)c1cc(-c2ccccc2)nc(N)n1 | 99.5% | 89.5% | 99% | 96.1% | 104% | 78.1% | 95.5% | 102% | 108% | 114%
O=C1/C(=C/c2ccc(O)cc2)Cc2ccc(Cl)cc21 | 69.5% | 68.1% | 84.9% | 95.3% | 84.4% | 77.3% | -38.8% (active) | 85.9% | 92.2% | 120%
COc1ccc(-c2nc(-c3nc4ccc(OC)cc4[nH]3)c3ccccn23)cc1 | 90.5% | 75.1% | 65% | 63% | 67.7% | 13.9% | 62.8% | 48% | 84.4% | 95.1%
CCCc1ccnc(NS(=O)(=O)c2ccc(N)cc2)n1 | 62.8% | 79.2% | 103% | 105% | 95.4% | 93.1% | 56.6% | 79.3% | 90.3% | 37.8%
COc1cc(C2C=C(c3ccc(Cl)cc3)N=C3SC(C)=CN32)cc(OC)c1OC (stereo not given) | 93.8% | 96.9% | 97.3% | 109% | 102% | 95.2% | 69.9% | 83.8% | 89.5% | 109%
C[C@H](NC(=O)[C@@H]1CSSC[C@@H](NC(=O)Cc2nc3ccccc3cc2O)C(=O)NCC(=O)N1C)c1ccccc1 | 106% | 104% | 105% | 90.2% | 94.2% | 116% | 88.3% | 90.5% | 114% | 89.7%
O=C(NC1CCCC1)c1ccc(N2CCC(NCc3cccc(C(F)(F)F)c3)CC2)cc1 | 93.5% | 84.6% | 89.1% | 77.4% | 99.5% | 52.7% | 93.6% | 93% | 84.3% | 8.68% (active)
COC(=O)CCCCCCCCC(C)c1ccc(C(C)=O)cc1 (stereo not given) | 99.9% | 104% | 121% | 100% | 108% | 113% | 101% | 105% | 102% | 114%
CN(C)c1ccc2cc(-c3cc4c(oc3=O)-c3ccccc3OC4O)c(=O)oc2c1 (stereo not given) | -3.16% (active) | -14.9% (active) | 39% | 12.1% | 56.7% | -49.1% (active) | -57.2% (active) | 39.5% | -15.7% (active) | -56.2% (active)
COC(=O)[C@]12CC[C@@H](C)[C@H](C)[C@@H]1C1=CC[C@@H]3[C@@]4(C)C/C(=N\O)[C@H](O)[C@@]5(C)COC(=C45)C[C@@]3(C)[C@]1(C)CC2 | -75.7% (active) | -76.7% (active) | -77.2% (active) | -96.7% (active) | -76.5% (active) | -79% (active) | -84.7% (active) | -90.6% (active) | -81% (active) | -91.9% (active)

Reference: PubChem BioAssay (NCI)
